Source: PubChem BioAssay
Many of the other results were omitted from the sample, so hits are more common in it than they were.
HT1080 IDH1KD tx: qHTS for induction of synthetic lethality in tumor cells producing 2HG: qHTS for the HT-1080-IDH1KD cell line; AID 686971, 2013; 360,000 compounds, 2% hits; Potency, µM (highest dose often 46.1 µM), most hits filed as cytotoxic; HT-1080 IDH1 knockdown viability, ATP luminescence, 48 h
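In this qHTS, HT-1080 cells depleted of IDH1 are exposed for 48 h at 37 °C to compound titrations. Toxicity is scored from CellTiter-Glo luminescence, with DMSO as full viability and medium alone as none.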
TDP1 cell noCPT: qHTS for Inhibitors of human tyrosyl-DNA phosphodiesterase 1 (TDP1): qHTS in cells in absence of CPT. DT40 Tdp1-/- hTDP1 cells, no CPT, ATP luminescence, 48 h. Potency, µM (highest dose often 46.2 µM), usual class: inhibitors. 420,000 compounds, 15% hits; further: nearly all actives have a fitted effect of over 55% in size
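Growth of hTDP1-complemented DT40 Tdp1-knockout cells is measured by ATP luminescence after at least 48 hr compound exposure at 37 °C, with DMSO substituting for the 20 nM CPT used in the parallel screen.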
HT1080NT lethal: qHTS for induction of synthetic lethality in tumor cells producing 2HG: qHTS for the HT-1080-NT fibrosarcoma cell line; HT-1080-NT fibrosarcoma viability, CellTiter-Glo ATP luminescence, 48 h; AID 686970, 2013; Potency, µM (top dose mostly 46.1 µM), usual class: cytotoxic; 360,000 compounds, 1.6% hits;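 further: NT is the 2HG producing partner of a matched IDH1 knockdown line; nearly all actives have a fitted effect of over 55% in size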
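A 48-hour cytotoxicity screen used HT-1080-NT cells plated 2 hours before compound delivery. ATP-based CellTiter-Glo luminescence measured viability, normalized to DMSO and no-cell controls.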
TDP1 cell CPT: qHTS for Inhibitors of human tyrosyl-DNA phosphodiesterase 1 (TDP1): qHTS in cells in presence of CPT. chicken DT40 Tdp1-/-;hTDP1 cells + 20 nM CPT, ATP luminescence, 48 h. Potency, µM (top dose mostly 46.2 µM), hits mostly inhibitors. 420,000 compounds, 12% hits; further: nearly all actives have a fitted effect of over 55% in size
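Cell growth measured by CellTiter-Glo luminescence after a minimum 48 h, 37 C compound exposure with 20 nM CPT in Tdp1-knockout DT40 cells stably expressing hTDP1, seeded 400/well; qHTS titration format.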
ALOX12 inh: Primary qHTS assay for inhibitors of human arachidonate 12S-lipoxygenase (ALOX12): Round 2. 580,000 compounds, 1.1% hits. purified 12hLO, xylenol orange hydroperoxide absorbance. Potency, µM (titrated, usually from 108 µM), hits mostly inhibitors. Polyunsaturated fatty acid lipoxygenase ALOX12 (Homo sapiens), P18054. AID 1671190, 2021
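Hydroperoxide product was detected by ferrous iron/xylenol orange as the 573 to 405 nm absorbance ratio. Arachidonic acid at 40 uM (final) was turned over for 30 min at room temperature by 150 nM human 12hLO, pH 7.0 Hepes buffer, after 15 min compound preincubation.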
IL-1B inflam inh: qHTS for Inhibitors of Inflammasome Signaling: IL-1-beta AlphaLISA Primary Screen. activity change, % at 57.5 µM. 360,000 compounds, 4.7% hits. THP-1 LPS/ATP IL-1B secretion, AlphaLISA, 16 h; hits give low values; in the data active means activity change below about -50%; inconclusive means mostly about -30% to -49%
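Secreted IL-1B measured by AlphaLISA bead assay after 16 h compound exposure of THP-1 cells; compounds (final up to 57.5 uM) added 1 h before LPS (250 ng/mL) and ATP (1.25 mM) stimulation; lower signal means less secretion.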
Numbers stand for hits; – = inactive; ? = inconclusive; · = no result given; ! = not confirmed by another sample. Unless noted, the call rests on the fitted dose curve; in most records, active means well fitted curve in the direction sought with a large enough effect; inconclusive means small, poorly fitted or top-dose-only effect, or another doubt; inactive means no such curve, though single readings can be large; an effect the other way counts as inactive or inconclusive.

SMILES	HT1080 IDH1KD tx	TDP1 cell noCPT	HT1080NT lethal	TDP1 cell CPT	ALOX12 inh	IL-1B inflam inh
CC(=O)N1C[C@@H](CO)[C@@H]2C[C@H]1c1ccccc1N2C	·	·	·	·	–	·
Cc1ccc(/C=N/NC(=O)CNC(=O)c2cccs2)cc1	–	–	–	–	–	–
O=C(Cn1cncn1)NCc1ccc(Cl)cc1	–	–	–	–	–	–
ON=C(c1ccccc1)c1ccc2c3c(cccc13)CC2	–	18µM	–	?	–	–
COc1ccc(CCNc2nc(SCc3cccc(Cl)c3)nc3ccccc23)cc1OC	·	8.2µM	·	?	–	·
Cc1ccc(C)c(N2CCN(C(=O)COc3cc(=O)n(C)c4ccccc34)CC2)c1	–	?	–	14.6µM	–	–
COc1ccccc1NC(=O)CN1C(=O)COc2ccc(S(=O)(=O)N3CCOCC3)cc21	–	–	–	–	–	–
CCCCN1C(=O)N2Cc3ccccc3C2CS1(=O)=O (configuration not stated)	·	·	·	·	–	·
Cc1ccc(CN2CCCC(C(=O)N3CCN(c4ccccn4)CC3)CCNC(=O)CC2)s1 (configuration not stated)	·	·	·	·	–	·
COc1cc(CN(C)CC2CCCN(CCc3cccc(C(F)(F)F)c3)C2)ccc1O (configuration not stated)	?	23.1µM	–	?	?	?
COc1ccc2c(=O)c3c(=O)n(CCc4ccccc4)c(C(C)C)nc3oc2c1	–	14.6µM	–	25.9µM	?	–
Cc1cc(=O)oc2cc(NC(=O)Cc3ccc(Cl)c(Cl)c3)ccc12	·	·	·	·	–	·
CCN(CC)C(=O)C1=C(C)N(CCCOC)C(=O)C(CC(=O)NCCN2CCOCC2)C1 (configuration not stated)	–	–	–	–	–	–
CCc1ccc2nc(N3CCC(C(=O)O)CC3)sc2c1	·	–	·	–	–	·
O=C1CNC(=S)N1Cc1ccc(Cl)cc1	–	–	–	–	–	–
CC(C)(C)c1ccc(C(=O)NC(=S)Nc2ccc(N3CCOCC3)cc2)cc1	–	–	–	–	?	–
CC1=NN(c2nc3ccccc3[nH]2)C(=O)C1Cc1ccccc1 (configuration not stated)	?	1.3µM	2.1µM	1µM	·	–
CCN(CC)S(=O)(=O)c1cccc(C(=O)/C=C2/N(C)c3ccccc3C2(C)C)c1	–	15µM	–	21µM	–	?
CC1(c2ccc(O)cc2)NC(=O)N(c2ccccc2)N1 (configuration not stated)	10µM	–	5.8µM	–	?	–
CN1/C(=C\C(=O)Nc2cccc(Cl)c2)C(C)(C)c2ccccc21	?	23µM	?	?	–	-72
CCOC(=O)CN1C(=O)N(c2ccc(OC)cc2)[C@H]2CC3c4ccccc4C[C@]3(C)[C@@H](C(=O)N(C)C3CCCCC3)C[C@H]21 (some centres not stated)	·	·	·	·	–	·
CCN(Cc1ccncc1)C(=O)c1cc(COc2ccc(F)cc2F)on1	–	–	–	?	–	?
O=C(CCC1CCCC1)NCC12CCC=C1N(CC1CC1)C(=O)CC2 (configuration not stated)	·	·	·	·	–	·
CCc1oc2ccccc2c1C(=O)c1cc(I)c(O)c(I)c1	·	?	·	?	13µM	·
COc1ccccc1NC(=O)Cn1nc(-c2cccc([N+](=O)[O-])c2)c2ccccc2c1=O	·	·	·	·	–	·
CCCN(CC(=O)Nc1ccccc1C)C(=O)c1cc2ccccc2oc1=O	–	–	–	–	13µM!	–
COc1ccc(-c2cc(N3CCC(NC(=O)c4cccc(Cl)c4)C3)n[nH]2)cc1 (configuration not stated)	·	·	·	·	–	·
COc1cc(NC(=O)c2cc(-c3ccc(Cl)c(Cl)c3)on2)cc(OC)c1OC	·	?	·	8.2µM	–	·
CCc1cccc2c(C(=O)Cn3cc(S(=O)(=O)N4CCCC4)ccc3=O)c[nH]c12	·	·	·	·	–	·
